PubChem BioAssay AID1076 (NMMLSC, 2008)
Activity calls are given as the source filed them.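 Rule for the calls: active = cell event count below 40, meaning activity score above 60 where score is 100 minus count; inactive = the rest.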

Assay: cytotoxicity in LNCaP prostate cells – cell-based, cell event count, single point, cytotoxicity control for prostate differentiation activator project, confirmation (AID 1076);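 note: counts scatter-gated live cells after medium removal discards detached dead cells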
Conditions: LNCaP cell loss, flow cytometry event count, 4 d, stronger effect = lower value

| SMILES | cell event count (at 100 µM) | cell event count (event count, at 10 µM) |
| --- | --- | --- |
| COc1ccc2nc(NC(=O)C(NS(=O)(=O)c3cccs3)C(C)C)sc2c1 (stereo unspecified) | 67 (inactive) | 253 |
| Cc1oc(-c2ccccc2F)nc1CN1CCC(C(=O)NC2CC2)CC1 | 363 (inactive) | 496 |
| Cc1oc(-c2ccc(Cl)cc2)nc1CN1CCC(C(=O)NCc2cccnc2)CC1 | 20 (inactive) | 125 |
| CS(=O)(=O)c1nc(-c2cccs2)cc(C(F)(F)F)n1 | 53 (inactive) | 61 |
| Nc1ccccc1NC(=O)c1ccccc1N | 236 (inactive) | 313 |
| CCOc1ccc(C(=O)Nc2ccc(Cl)cn2)cc1Cl | 41 (inactive) | 86 |
| COc1ccc(OC)c(N=Cc2c(O)[nH]c3ccccc23)c1 | 207 (inactive) | 112 |
| CCCOc1ccc2nc(NC(=O)OC)[nH]c2c1 | 12 (inactive) | 102 |
| CCOC(=O)N1CCC(NC(=O)C2CCCN(Cc3nc(-c4cccc(Cl)c4)oc3C)C2)CC1 (stereo unspecified) | 33 (inactive) | 114 |
| Cc1ccccc1-c1nc(CN2CCC(C(=O)NCc3ccco3)CC2)c(C)o1 | 158 (inactive) | 296 |
| COc1ccccc1NC(=O)c1nc[nH]c1C(=O)Nc1ccccc1OC | 103 (inactive) | 257 |
| CCN(CCNC(=O)C1CCN(Cc2nc(-c3ccc(Cl)cc3)oc2C)CC1)c1ccccc1 | 24 (inactive) | 391 |
| O=c1cc(N2CCc3ccccc3C2)[nH]c(=O)n1C1CCCCC1 | 143 (inactive) | 76.5 |
| CCc1ccc(NC(=O)NCCN2CCc3ccccc3C2)cc1 | 6 (inactive) | 112 |
| Cc1cc(N2C(=O)C3C4C=CC(C4)C3C2=O)ccc1Br (stereo unspecified) | 272 (inactive) | 69.5 |
| Cc1cc(=O)n2nc(N3CCCC(C(=O)NCCCN4CCc5ccccc5C4)C3)sc2n1 (stereo unspecified) | 259 (inactive) | 146 |
| COc1ccc(NC(=O)NCCCN2CCN(c3cc(C)ccc3C)CC2)cc1 | 1 (inactive) | 102 |
| O=C(CCNC(=O)Cn1ccc2ccccc2c1=O)NCCCN1CCN(c2ccc(F)cc2)CC1 | 156 (inactive) | 91.5 |
| CCn1c(=O)cc(SCC(=O)NCCCN2CCN(c3ccccc3F)CC2)c2ccccc21 | 6 (inactive) | 338 |

| SMILES | cell event count (at 100 µM) | cell event count (event count, at 10 µM) |
| --- | --- | --- |
| CCc1ccc(-c2nc(CN3CCC(C(=O)N4CCN(c5ccccn5)CC4)CC3)c(C)o2)cc1 | 10 (inactive) | 212 |
| CCn1c(=O)cc(OCC(=O)NCCCN2CCN(c3cccc(Cl)c3)CC2)c2ccccc21 | 20 (inactive) | 307 |
| CCN1CCN(CCNC(=O)C2CCCN(Cc3nc(-c4cccc(Cl)c4)oc3C)C2)CC1 (stereo unspecified) | 14 (inactive) | 141 |
| Cc1nc2c3cnn(-c4ccccc4)c3ncn2n1 | 159 (inactive) | 145 |
| O=C(CN1CCN(Cc2ccc3c(c2)OCO3)CC1)N1CCc2[nH]c3ccc(F)cc3c2C1 | 24 (inactive) | 234 |
| Cc1cccc(-c2nsc(SCC(=O)Nc3nccs3)n2)c1 | 144 (inactive) | 169 |
| Cc1ccc2c(c1)NC(=O)C(CC(=O)NCCCN1CCN(c3cc(Cl)ccc3C)CC1)O2 (stereo unspecified) | 6 (active) | 66 |
| COc1ccc(OC)c(CNC(=O)CCNC(=O)Cn2ccc3ccccc3c2=O)c1 | 63 (inactive) | 73 |
| COc1ccc(-n2c(C)nc3c(cnn3-c3ccc(Cl)cc3)c2=O)cc1 | 45 (inactive) | 84 |
| Cc1ccc(C)c(N2CCN(CCCNC(=O)Cn3cc4c(n3)CCC(C)C4)CC2)c1 (stereo unspecified) | 5 (inactive) | 276 |
| CCOC(=O)c1ccc(NC(=O)Nc2ccc3c4c(cccc24)C(=O)N3CC)cc1 | 70 (inactive) | 254 |
| Cc1cc(C)nc(N2CCC(C(=O)Nc3ccc(Oc4ccccc4)cc3)CC2)n1 | 145 (inactive) | 398 |
| O=C(COc1ccc(S(=O)(=O)N2CCCC2)cc1Cl)NC1CC1 | 355 (inactive) | 328 |
| CC(C)Cc1nc2oc3c(N4CCN(CCO)CC4)ncnc3c2c2c1CCCC2 | 3 (inactive) | 120 |
| Cc1cccc(-c2nc(CN3CCCC(C(=O)NC4CCCCCC4)C3)c(C)o2)c1 (stereo unspecified) | 17 (inactive) | 222 |
| COCCCN(C(=O)Nc1ccccc1)C(C)c1ccncc1 (stereo unspecified) | 238 (inactive) | 387 |
| COc1ccc(N2CCN(CCCNC(=O)CC3Oc4ccc(C)cc4NC3=O)CC2)cc1 (stereo unspecified) | 290 (inactive) | 140 |
| CCCS(=O)(=O)N1CCCC(C(=O)NCCCN2CCN(c3ccccc3F)CC2)C1 (stereo unspecified) | 110 (inactive) | 168 |
| Cc1cc(NC(=O)CSc2nnc(C3CC3)n2C)no1 | 198 (inactive) | 100 |
